Assay outcomes as filed in PubChem.
Compounds with a hit are over-represented: about 32% of the library has one in this group of screens.
PostGolgi ctrl: growth of the yeast control strain, post-Golgi counter-screen | inhibition, % at 10 µM | efflux-deficient yeast background strain, growth absorbance A615, 16 h | AID 738 | actives 5% (n = 98,000)
CYP2C19 inhib: blocks human cytochrome P450 2C19 | P33261 | CYP2C19 Supersomes, luciferin-H EGE luminescence, 30 min | inhibition, % at 5 µM | actives 21% (n = 96,000) | AID 778;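 active = CYP2C19 inhibition above a set limit at 5 µM in the primary screen, cut at about 50% in these data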
CYP2C9 inh: blocks human cytochrome P450 2C9. actives 20% (n = 96,000). inhibition, % at 5 µM. AID 777. P11712. CYP2C9 Supersomes, luciferin-H conversion, luminescence;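 active = blocking of liver enzyme CYP2C9 beyond about 50% at 5 µM, limit read from the data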
Target sequence (P11712 whole entry, looked up): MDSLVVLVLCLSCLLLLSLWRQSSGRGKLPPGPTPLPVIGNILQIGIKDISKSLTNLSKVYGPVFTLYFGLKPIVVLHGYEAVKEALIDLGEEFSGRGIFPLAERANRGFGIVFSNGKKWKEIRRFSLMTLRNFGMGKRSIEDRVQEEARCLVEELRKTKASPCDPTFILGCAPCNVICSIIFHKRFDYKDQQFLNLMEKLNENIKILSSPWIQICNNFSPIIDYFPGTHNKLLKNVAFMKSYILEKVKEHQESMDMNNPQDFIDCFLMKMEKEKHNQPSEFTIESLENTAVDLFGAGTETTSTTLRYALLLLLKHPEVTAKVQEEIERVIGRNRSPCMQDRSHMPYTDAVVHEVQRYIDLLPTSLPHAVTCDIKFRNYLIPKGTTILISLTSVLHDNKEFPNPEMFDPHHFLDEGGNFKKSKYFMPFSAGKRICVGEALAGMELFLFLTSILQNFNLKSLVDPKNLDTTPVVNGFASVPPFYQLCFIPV
CYP2C9 act: CYP2C9 (human) activation; recombinant CYP2C9, luciferin-H conversion, luminescence; stronger effect = higher value; factor 1 = untreated enzyme, 0 = blocked; activation factor at 5 µM; actives 1.4% (n = 96,000);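 active = activation factor of 2 or more for CYP2C9 at a 5 µM dose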
CYP2C19 act: increases human CYP2C19 enzyme activity; P33261; AID 1025; activation factor at 5 µM; recombinant CYP2C19, luciferin-H EGE luminescence; stronger effect = higher value; 0 = fully inhibited enzyme, 1 = untreated enzyme; 96,000 tested, under 10 active;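 active = activation factor of at least 2 at 5 µM in the primary screen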
PostGolgi yeast: growth inhibition of a yeast mutant, post-Golgi transport screen; AID 739; actives 0.9% (n = 98,000); post-Golgi transport phenotypic cell assay; inhibition, % at 10 µM;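 also: yeast cells grown in 1536-well plates; yeast grown about 18 h at 30C before absorbance read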
Numbers stand for hits; n = inactive; x = no result shown. Rule as the data show it, unless noted: active = inhibition above about 30%; inactive = the rest.

SMILES	PostGolgi ctrl	CYP2C19 inhib	CYP2C9 inh	CYP2C9 act	CYP2C19 act	PostGolgi yeast
O=C(c1cc2ccccn2n1)N1CCN(c2cccc(C(F)(F)F)c2)CC1	n	n	n	n	n	n
CCOc1ccc2nc(NC(=O)Cn3cnc4c3c(=O)n(C)c(=O)n4C)sc2c1	n	69	n	n	n	n
CCOC(=O)CNC(=O)CSc1nnc(-c2ccccc2OC)n1CC	n	n	n	n	n	n
N#Cc1cc2c(nc1SCc1cccc(Cl)c1)CCCCC2	n	n	n	n	n	n
CCn1c(CCC(=O)Nc2cc(F)ccc2C)nc2cc(S(=O)(=O)N(C)C)ccc21	n	n	79.5	n	n	n
CC1(C)CC(=O)C=C(Nc2cccc(O)c2)C1	n	n	n	n	n	n
CCOc1ccc2nc(NC(=O)c3ccc(OC)c(S(=O)(=O)N4CCOCC4)c3)sc2c1	n	n	n	n	n	n
COc1ccc2[nH]c(=O)c(C(c3nnnn3CC3CCCO3)N3CCc4ccccc4C3)cc2c1 (configuration not stated)	38	n	n	n	n	n
O=C(CCCCCN1C(=O)c2ccccc2C1=O)Nc1ccc(S(=O)(=O)N2CCCCC2)cc1	n	n	83	n	n	n
COc1ccccc1C(=O)Nc1ccccc1SC	n	n	n	n	n	n
CC(C)CCn1c(=O)c2ccccc2n2c(CN3C(=O)NC4(CCC(C)CC4)C3=O)nnc12 (configuration not stated)	n	n	n	n	n	n
O=C(Nc1ccc2c(c1)OCCO2)C1CCCN1S(=O)(=O)c1cccc2cccnc12 (configuration not stated)	n	n	97.0	n	n	n
Cc1csc(NC(=O)CSc2nc3ccccc3s2)n1	n	n	n	n	n	n
CC(=O)NC1(C(F)(F)F)NC(=O)N(CC(C)C)C1=O (configuration not stated)	n	n	n	n	n	n
Cc1cc(C(=O)Nc2cccc(C(=O)O)c2)oc1C	n	66	n	n	n	n
COc1cc(NC(=O)CSc2ccc3c(c2)OCCO3)cc(OC)c1OC	n	n	n	n	n	n
C=CCn1c(SCC(=O)Nc2ccccc2C)nnc1-c1ccncc1	n	74	n	n	n	n
CC1(C)Cc2c(C#N)c(NCC3CCCO3)nc(-c3ccco3)c2CO1 (configuration not stated)	n	n	54	n	n	n
O=C(CSc1ncn[nH]1)Nc1ccc(Cl)c(Cl)c1	n	63	n	n	n	n
O=C1NCC2=C1C(c1ccc(Br)cc1)Nc1ccccc1N2 (configuration not stated)	n	n	54.9	n	n	n
CCN(CC)CCNc1nc2cc(OC)c(OC)cc2c2nc(-c3ccccc3)nn12	n	n	n	n	n	n
C=CCc1ccc(OCCCOc2ccc(C)cc2OC)c(OC)c1	n	59	n	n	n	n
C=CCNc1nc(SC)nc2ccsc12	n	n	n	2.3	n	n
CCOC(=O)CN(C(=O)CSc1nnc(CNc2ccc(F)cc2)o1)c1ccccc1	n	59	78	n	n	n
Cc1cnc(NC(=O)CSc2ncc(-c3ccccc3)n2Cc2ccco2)s1	n	n	73	n	n	n
SMILES	PostGolgi ctrl	CYP2C19 inhib	CYP2C9 inh	CYP2C9 act	CYP2C19 act	PostGolgi yeast
Cc1ccc(C(C)NC(=O)c2ccco2)cc1C (configuration not stated)	n	n	n	2.2	n	n
CCSC1=N/C(=C\c2ccc(C(=O)O)cc2)C(=O)S1	n	n	n	n	n	n
Cc1occc1C(=O)NCc1cccs1	n	x	x	x	x	n
COc1ccc(-c2nc3n(c(=O)c2C#N)CCCS3)cc1	n	n	n	n	n	n
COc1cccc(C2NC(=O)c3sc(=S)n(-c4ccccc4)c3N2)c1 (configuration not stated)	n	57	88	n	n	n
CC(C)n1c(NCc2cc(Cl)ccc2O)nc2ccccc21	n	n	n	n	n	n
CC1(C)Cc2c(C#N)c(N)sc(=S)c2CS1	n	n	n	n	n	n
OC1CCN(Cc2cccc(Oc3ccccc3)c2)CC1	n	n	n	n	n	n
CC1CCCC/C1=N/Nc1ccc([N+](=O)[O-])cc1[N+](=O)[O-] (configuration not stated)	36	n	n	n	n	n
Cc1cc(C)c(S(=O)(=O)NCC(=O)O)cc1C	n	n	n	n	n	n
O=C(O)C1CCCCC1C(=O)NCc1cn2ccccc2n1 (configuration not stated)	n	n	n	n	n	n
O=c1c2c([nH]c3ccccc13)C(=C1CCCC1)CC2	n	n	n	n	n	n
COCCn1c(C)cc(C(=O)CSc2ncn[nH]2)c1C	n	n	n	n	n	n
CCC(C)NC(=O)CCS(=O)(=O)c1ccc(Br)s1 (configuration not stated)	n	n	n	n	n	n
CCOC(=O)C1=C(c2ccccc2)NC(SCC(=O)Nc2ccccc2C)=C(C#N)C1c1ccco1 (configuration not stated)	n	57	75	n	n	n
COc1ccc(Nc2nc(N)nc(CN3CCC(Cc4ccccc4)CC3)n2)cc1	n	n	n	n	n	n
Cc1ccc(CNC(=O)C(C)OC(=O)c2ccco2)cc1 (configuration not stated)	n	72	55	n	n	n
O=C(Cc1ccccc1)N/N=C/c1ccccc1Cl	n	57.0	n	n	n	n
CCOC(=O)N1CCN(S(=O)(=O)c2ccc3c(c2)oc(=O)n3C)CC1	n	58	n	n	n	n
O=C(O)c1c2c(nc3ccc(S(=O)(=O)N4CCC(C(=O)N5CCCCC5)CC4)cc13)CCCC2	n	n	n	n	n	n
Cc1ccc(S(=O)(=O)N2CCC(C(=O)N[C@H](C(=O)NCC3CCCO3)C(C)C)CC2)cc1 (some centres not stated)	n	n	n	n	n	n
COc1cc(C(C(=O)NC2CCCCC2)N(Cc2cccs2)C(=O)Cc2c[nH]c3ccccc23)cc(OC)c1OC (configuration not stated)	n	73	58	n	n	n
CC1CCN(S(=O)(=O)c2ccc(NC(=O)CCN3C(=O)c4ccccc4C3=O)cc2)CC1	n	62	94	n	n	83
O=C(CSc1n[nH]c(-c2ccc(S(=O)(=O)N3CCCCC3)cc2)n1)Nc1nccs1	n	n	87	n	n	n
CCOC(=O)C1CCN(Cc2cn[nH]c2-c2ccccc2)CC1	n	n	n	n	n	n
COc1cccc(CNCCSc2nnnn2C)c1OC	n	77.2	n	n	n	n
